# Assay results from PubChem BioAssay (NCI).
# Compounds without any hit were thinned out: in the full panel of roughly 83,000, 20% have a hit.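 Single-concentration screen, 48 h exposure, 96-well plates. Endpoint: percent growth. Below 10 = active.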 Unmarked numbers belong to inactive results. Active and inactive are the calls of the source.
# Experiments:
# Experiment in all cases: NCI-60 one-dose screen, 48 h (100 = growth as untreated, 0 = no growth, -100 = all killed)
# SR leukemia = settings: 10 µM unless noted
# RPMI-8226 leukemia = settings: 10 µM unless noted
# OVCAR-8 ovarian = settings: 10 µM unless noted
# OVCAR-5 ovarian = settings: 10 µM unless noted
# OVCAR-4 ovarian = settings: 10 µM
# OVCAR-3 ovarian = settings: 10 µM unless noted
# HS 578T breast = settings: 10 µM unless noted
# NCI/ADR-RES ovarian = settings: 10 µM unless noted
# T-47D breast = settings: 10 µM unless noted
# BT-549 breast = settings: 10 µM unless noted
# MDA-MB-435 melanoma = settings: 10 µM unless noted
# SW-620 colon = settings: 10 µM unless noted
# MCF7 breast = settings: 10 µM unless noted
# HCT-116 colon = settings: 10 µM unless noted
# HCC-2998 colon = settings: 10 µM unless noted
# KM12 colon = settings: 10 µM unless noted
# SK-OV-3 ovarian = settings: 10 µM unless noted
# IGROV1 ovarian = settings: 10 µM unless noted
Structure (SMILES),growth (SR leukemia),growth (RPMI-8226 leukemia),growth (OVCAR-8 ovarian),growth (OVCAR-5 ovarian),growth (OVCAR-4 ovarian) [%],growth (OVCAR-3 ovarian),growth (HS 578T breast),growth (NCI/ADR-RES ovarian),growth (T-47D breast),growth (BT-549 breast),growth (MDA-MB-435 melanoma),growth (SW-620 colon),growth (MCF7 breast),growth (HCT-116 colon),growth (HCC-2998 colon),growth (KM12 colon),growth (SK-OV-3 ovarian),growth (IGROV1 ovarian)
Clc1ccc(N2CCN(CCCN3CCN(c4cccc(Cl)c4)CC3)CC2)cc1,15.4%,24.9%,70.7%,78.9%,55.7,66.4%,103%,65.5%,40.2%,29.4%,62.4%,66.5%,44.6%,36.6%,66.8%,59.5%,–,–
C=C(C)[C@@H]1CC[C@]2(C(N)=O)CC[C@]3(C)[C@H](CC[C@@H]4[C@@]5(C)C/C(=C/c6cccnc6)C(=O)C(C)(C)[C@@H]5CC[C@]43C)[C@@H]12,10.7% [100 µM],6.37% [100 µM] (active),20.3% [100 µM],-6.45% [100 µM] (active),–,12.5% [100 µM],25.5% [100 µM],14.7% [100 µM],1.22% [100 µM] (active),14.1% [100 µM],0.0948% [100 µM] (active),3.53% [100 µM] (active),10.8% [100 µM],5.4% [100 µM] (active),-15.9% [100 µM] (active),-3.05% [100 µM] (active),12.9% [100 µM],14.9% [100 µM]
CC(C)=CC/C=C(/C)[C@H]1CC[C@]2(C)[C@@H]1CC[C@@H]1[C@@]3(C)CC/C(=N/O)C(C)(C)[C@@H]3CC[C@]12C,45.2% [100 µM],52% [100 µM],40.8% [100 µM],80.6% [100 µM],–,52.4% [100 µM],64.3% [100 µM],63.9% [100 µM],27.2% [100 µM],61.5% [100 µM],52.2% [100 µM],61.3% [100 µM],36.1% [100 µM],24.1% [100 µM],69.5% [100 µM],51.6% [100 µM],68.8% [100 µM],76.2% [100 µM]
COc1cc(/C=C/C(=O)/C=C/c2ccc(-n3ccnc3C)cc2)ccc1O,17.8%,-23.5% (active),34.9%,101%,–,23.7%,68.6%,102%,54.5%,95.5%,-3.29% (active),2.17% (active),4.86% (active),90.6%,-47.3% (active),-49.7% (active),86.1%,-37.5% (active)
CCOC(=O)c1cc(C#N)n2ncc3ccccc3c12,98.4%,105%,97.7%,84.7%,–,103%,98.3%,97.7%,92.2%,91.5%,103%,98%,87.2%,90.8%,104%,102%,107%,92.4%
O=C(N=c1n(-c2ccccc2)nc2n1CCN2C1=NCCN1C(=O)c1ccc(Cl)cc1)c1ccc(Cl)cc1,73.9%,73.2%,78.7%,88.8%,–,53.6%,82.7%,73.3%,50.1%,59.6%,70.5%,68.3%,46%,39.1%,85.8%,60.7%,92.9%,59%
O=C1CN(Cc2ccc(C(=O)NO)cc2)C(=O)[C@@H](Cc2ccccc2)N1,113%,102%,95.6%,101%,–,109%,101%,110%,93.2%,101%,100%,102%,96%,97.2%,109%,104%,96.5%,106%
Cc1cnc([C@]23CC[C@@H](C)[C@H](C)[C@H]2C2=CC[C@@H]4[C@@]5(C)Cc6c([nH]c7ccccc67)C(C)(C)[C@@H]5CC[C@@]4(C)[C@]2(C)CC3)o1,121% [100 µM],26.6% [100 µM],39.3% [100 µM],59.7% [100 µM],–,83.8% [100 µM],70.2% [100 µM],68.3% [100 µM],58% [100 µM],46.5% [100 µM],-16.7% [100 µM] (active),20.6% [100 µM],46.8% [100 µM],17.3% [100 µM],50% [100 µM],24.7% [100 µM],73.9% [100 µM],25.9% [100 µM]
CCOC(=O)c1cnc2ccc(Br)cc2c1Nc1cccc(S(N)(=O)=O)c1,94.6%,97%,92.8%,93.6%,–,102%,98.5%,97.4%,81.4%,96.3%,101%,99.2%,93.8%,85.6%,115%,96%,105%,99.6%
O=C(Nc1ccc(Oc2ccc(F)cc2)c(Cl)c1)c1cccnn1,97.6%,62.6%,71.3%,84%,–,73.6%,95.6%,69.4%,37.6%,103%,67.2%,94.1%,65.3%,96.8%,89.1%,79.2%,88.8%,97.6%
CCN(CC)c1ccc2cc(C(Nc3ccc(C)cc3)c3nnnn3C(C)(C)C)c(=O)oc2c1 (stereo unspecified),94.5%,87.4%,98.4%,101%,–,101%,90.7%,90.6%,71.1%,89.1%,97.5%,102%,81.4%,87.9%,107%,103%,102%,97.4%
CC(C)c1ccc(/C=N/N=C(N)N)cc1,21.6%,17.1%,89.8%,89.5%,–,72.6%,97.8%,79.4%,91%,86.3%,-28.7% (active),36.2%,8.1% (active),84.3%,50.9%,27.7%,85.5%,89.5%
CCOC(=O)c1nc2c3ccccc3ccn2c1C(=O)OC,130%,86.9%,100%,89.5%,–,106%,105%,102%,76.4%,97%,96.5%,100%,97.6%,97.5%,91.1%,107%,94%,94.3%
CC1(C)[C@@H](NOCCCN)CC[C@]2(C)[C@H]3C(=O)C=C4[C@@H]5C[C@](C)(C(=O)O)CC[C@]5(C)CC[C@@]4(C)[C@]3(C)CC[C@@H]12,17.9% [100 µM],-5.46% [100 µM] (active),-25.9% [100 µM] (active),-100% [100 µM] (active),–,-50.1% [100 µM] (active),-22.8% [100 µM] (active),-34.2% [100 µM] (active),-29.8% [100 µM] (active),-23.2% [100 µM] (active),-59.1% [100 µM] (active),-43.3% [100 µM] (active),-25.2% [100 µM] (active),-87.4% [100 µM] (active),-50% [100 µM] (active),-65.8% [100 µM] (active),-23.7% [100 µM] (active),-88.5% [100 µM] (active)
CC[C@]12C=CCN3CC[C@@]4(c5ccc(OC)cc5N(C)[C@H]4[C@@](O)(C(=O)OC)[C@@H]1OC(=O)CCC(=O)N[C@H](Cc1c[nH]c4ccccc14)C(=O)OC)[C@@H]32,26% [100 µM],0.693% [100 µM] (active),0.282% [100 µM] (active),-58.1% [100 µM] (active),–,-48.8% [100 µM] (active),-43.8% [100 µM] (active),-30.7% [100 µM] (active),-29.3% [100 µM] (active),-16.5% [100 µM] (active),-60.6% [100 µM] (active),-50.6% [100 µM] (active),-43.3% [100 µM] (active),3.55% [100 µM] (active),-43.3% [100 µM] (active),-35.1% [100 µM] (active),-18.1% [100 µM] (active),-38.7% [100 µM] (active)
CC(C)=CCC[C@](C)(O)[C@H]1CC[C@]2(C)[C@@H]1CC[C@@H]1[C@@]3(C)CC/C(=N/O)C(C)(C)[C@@H]3CC[C@]12C,12.5% [100 µM],-2.67% [100 µM] (active),-69.7% [100 µM] (active),2.17% [100 µM] (active),–,-42.3% [100 µM] (active),-13% [100 µM] (active),-10.9% [100 µM] (active),7.5% [100 µM] (active),1.19% [100 µM] (active),5.38% [100 µM] (active),-48% [100 µM] (active),10% [100 µM],-9.52% [100 µM] (active),10.9% [100 µM],15.8% [100 µM],12.4% [100 µM],-66.5% [100 µM] (active)
